# Assay outcomes (PubChem BioAssay)
# M1 antag = blocks human M1 muscarinic receptor | P11229 | 360,000 compounds, 1.3% hits | CHO-K1 hM1, Fluo-8 calcium fluorescence, ACh EC80 antagonist | AID 588852 | inhibition, % at 3 µM;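 active means percent inhibition above its own plate's cutoff, namely the mean of that plate's compound wells plus 3 SD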;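 further: peak over basal fluorescence ratio during 140 s after agonist addition; 0% = ACh EC80 plus DMSO and 100% = DMSO alone without agonist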
# Target sequence (P11229 whole entry, looked up): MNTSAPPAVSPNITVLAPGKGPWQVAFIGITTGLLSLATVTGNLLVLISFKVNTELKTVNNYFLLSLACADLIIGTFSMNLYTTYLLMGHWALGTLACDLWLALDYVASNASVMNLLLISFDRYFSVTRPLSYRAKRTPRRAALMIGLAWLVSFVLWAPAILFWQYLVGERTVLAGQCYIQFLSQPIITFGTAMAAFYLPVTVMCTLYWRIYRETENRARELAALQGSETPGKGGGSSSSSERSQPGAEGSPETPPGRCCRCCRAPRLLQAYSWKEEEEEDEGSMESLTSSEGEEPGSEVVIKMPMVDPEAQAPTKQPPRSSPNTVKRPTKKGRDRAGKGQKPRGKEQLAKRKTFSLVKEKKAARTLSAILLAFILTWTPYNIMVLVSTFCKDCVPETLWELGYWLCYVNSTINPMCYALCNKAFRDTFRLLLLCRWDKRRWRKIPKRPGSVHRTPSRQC
# CHRM1 agonist = activates human CHRM1 receptor | CHO-K1 hM1, Fluo-8 calcium fluorescence, agonist mode; 0% DMSO, 100% acetylcholine EC100 | activation, % at 3 µM | 360,000 compounds, 0.33% hits | AID 588814;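 active means activation above the run's mean compound activation plus 3 SD, cut at about 16% in these data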;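 further: peak over basal fluorescence ratio within a 140 s kinetic read after compound addition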
# CHRM1 PAM = positive allosteric modulators of human M1 muscarinic receptor; CHO-K1 hM1, Fluo-8 calcium fluorescence, ACh EC20; 0% = ACh EC20, 100% = maximal ACh; activation, % at 3 µM; 360,000 compounds, 0.088% hits; in the data active means activation above about 19%, passing the limit was not always enough
# CHO-K1 Ca ag = counter-screen for M1 agonists: effect in parental CHO-K1 cells. Fluo-8 calcium fluorescence; scaled to maximal ATP response, vehicle zero. 360,000 compounds, 0.48% hits. AID 602248. activation, % at 3 µM; in the data active means activation above about 15%;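 further: untransfected CHO-K1 host cells lacking M1 receptor as counterscreen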
# CHO-K1 Ca PAM = counter-screen for M1 PAMs: effect in parental CHO-K1 cells. 360,000 compounds, 0.02% hits. ATP EC20, Fluo-8 calcium fluorescence; 0% at ATP EC20, 100% at ATP max. activation, % at 3 µM. AID 602247;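 active means activation above the run cutoff, the mean activation of all test compounds plus 3 SD, cut at about 40% in these data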;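 further: peak over basal fluorescence ratio in a 140 s read after ATP addition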
# CHO-K1 Ca antag = M1 antagonist counterscreen hit in parental CHO-K1 cells. ATP-induced calcium, Fluo-8 fluorescence. inhibition, % at 3 µM. 360,000 compounds, 0.6% hits;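 active means inhibition above a per-plate cutoff, the plate's mean sample inhibition plus 3 SD, cut at about 24% in these data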;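 further: 0% = DMSO plus EC80 ATP and 100% = DMSO alone without ATP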
# Starred values were filed as active, the others as inactive; . = no result given; ! = not active in a repeat. The list is not random: actives were taken first. Their share in the collection is about 2.3%.
SMILES,M1 antag,CHRM1 agonist,CHRM1 PAM,CHO-K1 Ca ag,CHO-K1 Ca PAM,CHO-K1 Ca antag
c1ccc(CN2CCCC3(CCCN(Cc4nc(COc5ccccc5)no4)C3)C2)cc1 (stereo not drawn),60*,-10,-28,0,25,-12
CCN(CC)c1ccc(CN2CCCCCC2)cc1,19,-6,-13,0,-6,15
CC1CCN(CCNC(=O)C2CCCN(S(=O)(=O)c3cccc4nsnc34)C2)CC1 (stereo not drawn),-9,-6,7,-1,-28,34*
O=C(Nc1cccc(S(=O)(=O)NC2=NCCC2)c1)c1cn(-c2ccccc2)nc1-c1ccc(F)cc1,17,-5,1,5,13,-13
Cc1ccccc1-c1ccc2c(c1)O[C@@H](CN(C)C(=O)Nc1ccc(C(F)(F)F)cc1)[C@H](C)CN([C@@H](C)CO)S2(=O)=O,15,-10,-11,1,17,0
Cc1cc(OC(=O)c2c(Cl)cc(Cl)cc2Cl)nc(C)n1,-17,-4,24*,0,22,-21
COc1cccc(S(=O)(=O)N(C)C[C@H]2OCc3cnnn3CCCC(=O)N([C@H](C)CO)C[C@H]2C)c1,-4,-6,-4,0,2,-8
COC(=O)c1cccnc1-n1c(=O)c2cccnc2n(Cc2ccc([N+](=O)[O-])cc2)c1=O,-9,18*,4,1,-18,7
Cc1cccc(NC(=O)CSc2nc3ccccc3c3nc(CCc4c(C)n[nH]c4C)nn23)c1,51*,-1,-14,5,7,20
CCCN1C2CCCC1CC(NC(=O)c1ccccc1Br)C2 (stereo not drawn),47*,-9,-21,0,-8,0
Cc1ccc(-n2nnnc2CNC(=O)c2ccc3c(c2)OCO3)cc1C,63*,-7,-24,0,-7,-6
O=C(Nn1c(C2CCCCC2)nc2ccccc2c1=O)c1ccc([N+](=O)[O-])cc1,-3,-3,11,0,-14,24*
COc1ccc(C(C(=O)NCC2CCCO2)N(C(=O)CNC(=O)c2ccco2)c2ccccc2)cc1OC (stereo not drawn),-1,-2,2,0,2,1
CCC1(c2ccccc2)NC(=O)N(CC(=O)Nc2cccnc2Cl)C1=O (stereo not drawn),-11,4,14,2,23,-2
COc1ccc(S(=O)(=O)Nc2ccccc2C(=O)NCc2ccco2)cc1,-7,-3,6,1,15,-2
Clc1ccc2nc(-c3ccccc3)c(CC3CCCCC3)n2c1,1,-7,3,0,12,4
Cc1cccc(OCc2ccccc2)n1,-12,0,8,1,18,-11
CCCOc1ccc(CNC(=O)CCC(=O)n2ncc3cc(C)ccc32)cc1,-4,-10,1,0,2,-6
CCCC(=O)Nc1cc(-c2nn(C)c(=O)c3ccccc23)ccc1OC,2,-3,10,-1,-2,24*
COc1ccc(C2CC(=O)Oc3cc(C)cc(C)c32)cc1 (stereo not drawn),-2,-3,-1,1,27,-15
COc1ccc(C(=O)NCC(c2ccco2)N2CCc3ccccc32)cc1 (stereo not drawn),-18,-6,7,-1,18,-11
O=[N+]([O-])c1cccc(CON=Cc2ccccc2O)c1,-12,-5,-4,1,3,-8
N=C1/C(=C\c2coc3ccccc3c2=O)C(=O)N=C2SC(c3ccncc3)=NN12,58*,51*,-21,69*,-23,29*
Cc1ccc(NC(=O)C(OC(=O)c2ccc(F)cc2)c2ccccc2)cc1Cl (stereo not drawn),40*,6,-8,2,9,1
CN1CCCC(C)(C(=O)Nc2cccc(Oc3ccccc3)c2)C1 (stereo not drawn),0,-9,-6,1,3,-12
SMILES,M1 antag,CHRM1 agonist,CHRM1 PAM,CHO-K1 Ca ag,CHO-K1 Ca PAM,CHO-K1 Ca antag
COc1ccc(C(=O)C2CCCN(S(=O)(=O)c3ccc(C(C)=O)cc3)C2)c(C)c1 (stereo not drawn),43*,4,-19,16*,-9,11
COc1ccc(Nc2c3c(nc4ccccc24)CCC3)cc1,-20,-8,22,1,8,-7
Cc1ccc(C2(C)NC(=O)N(CC(=O)Nc3cccnc3Cl)C2=O)cc1 (stereo not drawn),0,2,9,2,17,-11
COc1cc(-c2cc3nc(NCc4ccco4)ccn3n2)cc(OC)c1OC,-4,-3,-2,1,-15,32*
CCOc1ccc(-n2c(-c3ccc(Cl)cc3)c[n+]3c2SCC3)cc1,50*,-7,-19,1,18,-16
CCOC(=O)C1CCCN(C(=S)Nc2cccc(Cl)c2)C1 (stereo not drawn),62*,74*,-9,13,13,4
CSc1ccccc1NC(=O)c1ccccc1,-11,-4,8,16*,10,0
CCC(=O)N1CCc2cc(Br)c(S(=O)(=O)CCC(=O)NCCc3ccccc3)cc21,-16,-2,6,0,14,-13
Cc1noc(C)c1C(=O)N1CCC1(C)C(=O)NS(=O)(=O)c1cccc(F)c1 (stereo not drawn),-1,-3,-1,0,-1,6
O=S(=O)(c1ccccc1F)N1CCC(Oc2ccc(-n3cnnn3)cc2)CC1,21,6,-13,22*,-3,-1
COc1cccc(CNc2nc(NCc3ccccc3)nc3ccsc23)c1,46*,15,-28,29*,-16,21
Cc1nnc(SCC(=O)Nc2ncc(S(=O)(=O)c3ccc([N+](=O)[O-])cc3)s2)s1,-11,-4,11,1,44*,1
COc1ccccc1N1CCN(C(=O)c2oc3c(c2C)C(=O)CC(C)(C)C3)CC1,34,2,-14,10,-26,28*
Cc1cc(F)cc(-c2cc(C(=O)NCc3ccco3)[nH]n2)c1,16,-4,-9,1,-8,6
COC(=O)CSc1nnc2n(C3CCCCC3)c(=O)c3c4c(sc3n12)CCCC4,-1,-4,-8,0,3,-13
CCOC(=O)c1ccc(CNC(=O)CCC(=O)O)cc1,-14,-2,9,0,7,-7
COc1ccc(-c2sc(Nc3ccccc3)n[n+]2-c2ccc(F)cc2)cc1Br,-7,-5,5,0,-1,-7
CCCCn1nnnc1C(c1cc2ccccc2o1)N1CCN(c2ccncc2)CC1 (stereo not drawn),.,.,.,1,-7,0
COc1cccc(-c2ccc(NC(=O)C3CCCN(Cc4cnc(C)n4C)C3)cc2)c1 (stereo not drawn),28,-4,-18,6,16,-6
CCCOc1ccc(CSc2nc3ccccc3[nH]2)cc1,38*,-3,-27,12,-8,23
COCc1cc(C)nc(SCC(=O)Nc2ccccc2N2CCOCC2)c1C#N,-5,-1,9,0,12,2
